Screening results from PubChem.
CCHF vOTU inh: CCHFV vOTU protease inhibition; Pep-AMC fluorescence; 370,000 compounds, 0.55% hits; inhibition, % at 11.5 µM; in the data active means inhibition above about 30%; further: 0% = vehicle wells with enzyme and 100% = no enzyme wells
DUSP3 inh: inhibitors of human VHR1 phosphatase (DUSP3); recombinant VHR phosphatase, pNPP absorbance; 290,000 compounds, 0.52% hits; inhibition, % at 13.3 µM; P51452; AID 1654; in the data active means inhibition above about 50%
Target sequence (P51452 whole entry, looked up): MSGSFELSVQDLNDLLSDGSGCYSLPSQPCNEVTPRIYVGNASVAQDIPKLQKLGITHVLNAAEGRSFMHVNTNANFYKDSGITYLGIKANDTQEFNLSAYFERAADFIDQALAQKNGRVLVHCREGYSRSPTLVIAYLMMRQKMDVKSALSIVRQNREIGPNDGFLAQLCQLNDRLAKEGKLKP
RN4220 kill: S. aureus RN4220 growth inhibition. OD600, 16 h. inhibition, % (no concentration beside the values). 330,000 compounds, 0.33% hits. AID 1259311; in the data active means inhibition above about 85%;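 further: plate controls were untreated cells for no effect and reference antibiotic for full effect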
PriA SSB inh: K. pneumoniae PriA-SSBct interaction inhibition | AlphaScreen SSBct-PriA binding, biotinylated peptide | inhibition, % at 33 µM | 430,000 compounds, 0.6% hits; in the data active means inhibition mostly above about 37%, no sharp cut-off; inactive means mostly below about 20%;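 further: plate controls were negative control peptide for no effect and reference peptide for full effect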
Sa ugtP lethal: kills S. aureus RN4220 lacking UgtP | S. aureus RN4220 ugtP deletion, OD600 growth, 16 h | growth inhibition, % (concentration not given with the values) | 330,000 compounds, 0.54% hits; in the data active means growth inhibition above about 68%;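 further: plate controls were untreated wells for no effect and antibiotic for full effect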
Starred values were filed as active, the others as inactive; . = not tested or not shown; ! = a repeat was not active. Compounds with a hit are over-represented: about 1.5% of the library has one in this group of screens.

SMILES	CCHF vOTU inh	DUSP3 inh	RN4220 kill	PriA SSB inh	Sa ugtP lethal
Cc1csc(NC(CO)c2nc3ccccc3n2CCOCCO)n1 (centres undefined)	-10.9	.	2.3	-0.7	-8.8
CC(=O)c1c(C)[nH]c(C(=O)OCc2ccc([N+](=O)[O-])cc2)c1C	12.2	52.0*	5.7	2.1	7.9
COc1cccc(-n2ccnc2SCC(=O)Nc2ccccc2F)c1	-13.4	-6.2	2.0	33.0	-2.3
O=C(CSc1nnc(-c2ccccc2Cl)o1)N1CCCC1	7.2	56.2*	1.3	-4.9	4.7
O=C(CCc1ccc(-c2ccccc2)o1)Nc1ccccc1[N+](=O)[O-]	.	.	.	84.0*	.
CCN(CCCNC(=O)CC(C(=O)N1CCc2ccccc21)n1ccnc1)c1cccc(C)c1 (centres undefined)	-0.1	21.4	3.0	47.5*	11.1
O=C(COc1ccc(Cl)cc1Cl)NCCOc1cccc(C(F)(F)F)c1	.	.	.	-7.0	.
COc1ccc(-c2csc(NC(=O)c3ccc(S(=O)(=O)N4CCc5ccccc5C4)cc3)n2)cc1	-13.7	5.7	-2.3	7.2	4.2
S=c1[nH]nc(-c2ccccc2)n1/N=C/c1cccs1	.	-11.5	.	.	.
C=C(C)C(=O)N1CC2(CC(c3cccc(NC(=O)CCCCC)c3)=NO2)CC1C(N)=O (centres undefined)	.	.	4.6	.	0.5
O=C(NN=Cc1ccc([N+](=O)[O-])o1)c1cn(-c2ccccc2)nc1-c1ccccc1	.	.	99.5*	2.6	99.3*
COc1cc(C(=O)OCCCOC(=O)c2cc(OC)c(OC)c(OC)c2)cc(OC)c1OC	-11.0	10.5	1.3	-5.9	3.6
Oc1ccc(Cl)cc1C1=NNC(c2cccs2)C1 (centres undefined)	-12.8	1.2	96.0*	-5.4	98.8*
CCC(C)(C)c1ccc(OCCCCSc2nc3ccccc3[nH]2)c(C(C)(C)CC)c1	.	.	.	-5.0	.
CCOC(=O)Nc1ccc2c(c1)N(C(=O)CCN(CC)CC)c1ccccc1CC2	-2.9	50.2*	0.3	6.2	2.9
Nc1nc(-c2ccccc2)c(-c2ccccc2)s1	4.8	37.9	-0.8	13.9	35.4
Cc1sc(NC(=O)c2cccc(NS(=O)(=O)c3ccccc3)c2)c(C#N)c1C	.	.	.	2.0	.
Cc1cc(C)c(NC(=O)Cn2ncc3ccccc32)c(C)c1	9.0	57.3*	3.2	-6.5	5.8
OCC1(CCc2ccccc2)CCCN(C/C=C/c2ccccc2)C1 (centres undefined)	-7.0	57.0*	2.3	-3.9	7.5
Cc1cc(NC(=O)CSc2ccc(-c3sc(C)nc3C)nn2)no1	.	.	.	3.0	.
COC(CNC(=O)C1CC(=O)N(c2ccccc2)C1)c1ccc(C)s1 (centres undefined)	.	.	.	-12.0	.
Cc1ccsc1C(=O)NCc1ccccc1Cl	2.0	58.5*	3.9	-23.4	13.2
CC(C)C(=O)Nc1nc(-c2ccccn2)cs1	.	.	.	73.8*	.
CC(=NNC(=S)N1CCCC1)c1ccccn1	-4.0	.	.	.	.
C(=N\Nc1nc(-c2ccccn2)nc2ccccc12)/c1ccccc1	.	-14.6	.	.	.
SMILES	CCHF vOTU inh	DUSP3 inh	RN4220 kill	PriA SSB inh	Sa ugtP lethal
Cc1cc(C)n(CCN2CCCN(C(=O)c3ccc(Cn4ccnc4)cc3)CC2)n1	.	.	.	2.0	.
CCCN1CCCc2cc(CCNS(=O)(=O)CCC)ccc21	.	.	.	112.1*	.
O=S(=O)(c1cccnc1)N1C2CCC1c1cncnc1C2 (centres undefined)	.	.	.	-3.0	.
Cc1ccc(-c2nnc(SCC(=O)Nc3ccc4c(c3)oc3ccccc34)n2C)c(Cl)c1	-1.9	59.4*	-8.0	-0.7	16.3
Cn1nc(CNC(=O)c2cccnc2)cc1-c1ccco1	.	.	.	-10.0	.
CCc1c(C)nc(-n2nc(C)cc2N)[nH]c1=O	.	.	.	93.0*	.
O=C(CCS(=O)(=O)c1ccc(F)cc1)Nc1nnc(-c2ccc(Br)s2)o1	.	.	.	1.0	.
CN1c2cc(F)ccc2C(=O)NC12CCN(C(=O)c1ccc(Br)cc1)CC2	.	.	.	2.0	.
CCOC(=O)c1c(NC(=O)c2noc(C)c2[N+](=O)[O-])sc(C(C)=O)c1C	-3.7	24.3	5.5	58.5*	3.5
O=C(Cc1c[nH]c2ccccc12)Nc1ccc(Nc2cccnc2)c(-c2ccc(F)c(F)c2)c1	9.1	.	.	.	.
CCCCn1c(=O)[nH]c2nc3cc(N)ccc3nc2c1=O	50.1*	1.1	6.9	-16.7	-0.4
COc1ccc(-n2c(SCC(=O)Nc3cc(C)on3)nc3c(c2=O)SCC3)cc1OC	-7.4	57.1*	1.7	-10.2	6.5
CCC(C)(C)c1ccc(OCCCC[n+]2ccc(C)cc2)c(C(C)(C)CC)c1	19.9	1.2	100.5*	1.6	100.4*
Cc1occc(=O)c1OC(=O)Nc1ccc(Cl)c(Cl)c1	-2.3	-8.5	99.5*	-24.1	98.7*
O=C(CCS(=O)(=O)c1ccc(F)cc1)Nc1ccc(-c2nc3ccccc3s2)c(O)c1	.	.	.	-9.0	.
Cc1cccc(C(=O)N(Cc2nc3ccccc3c(=O)[nH]2)C2CCCCC2)c1	23.8	51.6*	0.5	-4.7	-12.2
Cc1ccc(NC(=O)NCC2CCN(C(=O)Oc3ccccc3)CC2)cc1C	.	.	.	-16.0	.
COc1ccc(CCNC(=O)NCc2ccc([C@H](O)c3ccccc3)s2)cc1	.	.	.	-11.0	.
CC(C)(C)NC(=O)N1CCCC(c2nnc(-c3cccs3)o2)C1 (centres undefined)	.	.	.	8.0	.
Cc1nn(-c2ccccc2)c(N)c1N=Nc1cccc(S(=O)(=O)N2CCOCC2)c1	-2.2	31.0	3.7	47.0*!	5.2
CCOC(=O)C1CCN(C(C(=O)Nc2ccc3c(c2)OCCO3)c2ccccc2)CC1 (centres undefined)	14.3	52.7*	3.5	-4.9	6.4
COc1ccc(N=c2cc(-c3ccc(O)cc3)oc3ccccc23)cc1	5.6	-2.7	-6.2	42.5*	-2.7
COc1ccc(OC)c(NC(=O)CSc2nccn2-c2ccc(F)cc2)c1	.	.	.	54.0*	.
CCOc1ccc(CNC(=S)N/N=C\c2ccc([N+](=O)[O-])cc2)cc1	10.0	-9.6	.	.	.
O=C(NN=Cc1cc([N+](=O)[O-])ccc1O)C1C2CCCCC21 (centres undefined)	.	.	88.7*	.	75.2
SMILES	CCHF vOTU inh	DUSP3 inh	RN4220 kill	PriA SSB inh	Sa ugtP lethal
Nc1ccc2nc(-c3ccc(N)c(Cl)c3)[nH]c2c1	-142.0	7.5	-7.0	43.9*	1.4
C=CCNC(=O)C(=O)NCC(c1ccc2c(c1)CCN2C)N(C)C (centres undefined)	.	.	.	10.0	.
Cc1ccc(S(=O)(=O)Nc2nc3ccccc3nc2N2CCN(c3ccccc3F)CC2)cc1	14.3	50.5*	-2.3	-0.8	19.2
C=CCn1cccc(C(=O)Nc2ccc(Cl)cc2)c1=O	-4.3	19.7	0.1	4.2	7.3
OCCCn1c(-c2ccccc2)csc1=Nc1ccccc1	14.2	-10.7	7.8	42.1*	-5.1
Cc1ccc(S(=O)(=O)CCc2nnc(NC(=O)c3ccccn3)s2)cc1	.	-4.4	-3.0	85.5*	-15.1
Cc1ccc(C(=O)Nc2cccc([N+](=O)[O-])c2)cc1S(=O)(=O)Nc1cccc(C(=O)O)c1	1.3	-13.9	26.7	6.3	93.8*
Cc1ccc2c(c1)sc[n+]2Cc1ccccc1	-4.0	24.7	20.8	21.2	99.3*
c1cncc(-c2ccc3ncnc(NCc4ccc5c(c4)OCO5)c3c2)c1	9.2	.	8.9	12.7	1.4
O=C(O)c1ccc(N=Cc2ccccc2O)cc1	.	.	.	4.0	.
COc1cccc2cc(C(=O)NCc3ccc(F)cc3)c(=N)oc12	-6.6	23.6	4.1	-3.1	0.4
O=[N+]([O-])c1cc(S(=O)(=O)NC2=NCCCCC2)ccc1NCC1CCCCC1	10.9	1.7	4.1	40.8*	12.1
CN1CCCc2cc(CCNS(=O)(=O)c3cccs3)ccc21	.	.	.	71.0*	.
CN1CCN(C(CNC(=O)NC(C)(C)C)c2ccc3c(c2)CCN3C)CC1 (centres undefined)	.	.	.	-4.0	.
CCCN1CCCc2cc(CCNC(=O)COc3ccc(Cl)cc3)ccc21	.	.	.	73.0*	.
